TRb SRC2 PPI: TRbeta-SRC2 interaction inhibition; AID 1469; 0.065% of 280,000 active; P10828; Potency, µM (series often up to 106 µM), most hits filed as inhibitors; TRbeta-SRC2 peptide binding, fluorescence polarization; receptor liganded with 1 µM T3; further: nearly all actives have a fitted effect of over 50% in size
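Fluorescence polarization of 20 nM Texas Red SRC2 peptide with 0.6 uM human TRb ligand-binding domain, in Tris buffer with 1uM T3 and 5% DMSO. Incubated 5 hr ambient; normalized to unbound and bound controls.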
TexasRed fluor: alters Texas Red total fluorescence, flagging assay interference; TRb/SRC2 Texas Red total fluorescence interference; Potency, µM (top dose mostly 106 µM); 0.29% of 280,000 active; active means well fitted curve in either direction with a large enough effect; inconclusive means small, poorly fitted or top-dose-only effect
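Flags fluorescent or light-absorbing compounds by total fluorescence, S + 2P, at 555 nm excitation and 632 nm emission. Mixture: 20 nM Texas Red SRC2 peptide, 0.6 uM human TRb LBD, 1 uM T3, 5% DMSO; compound exposure 5 h at ambient temperature.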
Tau fibril FP: tau fibrillization inhibition (FP) | AID 1468 | 0.39% of 280,000 active | Potency, µM (titrated, usually from 57.7 µM), hits mostly inhibitors | K18 P301L tau heparin fibrillization, Alexa594 FP, 6 h; further: nearly all actives have a fitted effect of over 55% in size
Target sequence (P10636 561-689 P618L limits assumed): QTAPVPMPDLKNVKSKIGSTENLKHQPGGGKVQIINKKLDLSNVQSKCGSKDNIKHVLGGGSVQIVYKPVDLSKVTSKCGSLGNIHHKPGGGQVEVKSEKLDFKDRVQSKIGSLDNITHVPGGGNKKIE
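Heparin (20 uM) drove fibril formation of recombinant tau K18 P301L, 15 uM unlabeled with 0.24 uM Alexa 594 label, for 6 hr at 37 C in 100 mM sodium acetate pH 7. Fluorescence polarization (555/632 nm) read 1 hr after 30 uM ThT.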
Tau ThT inhib: blocks human tau fibril formation measured by thioflavin T; P10636; Potency, µM (titrated, usually from 57.4 µM), actives largely listed as inhibitors; 2.1% of 270,000 active; recombinant tau K18 P301L, heparin-induced fibrillization, ThT fluorescence; further: nearly all actives have a fitted effect of over 55% in size
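Fibril formation assay: tau K18 P301L at 15 uM with trace Alexa 594 label, heparin inducer 20 uM, pH 7 sodium acetate buffer, 37 C for 6 hr; endpoint ThT signal.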
JMJD2E inh: blocks human JMJD2E demethylase activity; JMJD2E catalytic domain, FDH-coupled NADH fluorescence (FDH is formaldehyde dehydrogenase); Potency, µM (highest dose often 57.1 µM), usual class: inhibitors; B2RXH2; 1.6% of 230,000 active; active means well fitted inhibition curve with a large enough effect, not every such curve was filed as active; inconclusive means small, poorly fitted or top-dose-only effect, or another doubt; inactive means no such curve, though single readings can be large or run the other way; further: nearly all actives have a fitted effect of over 50% in size
Target sequence (B2RXH2 1-337 limits assumed): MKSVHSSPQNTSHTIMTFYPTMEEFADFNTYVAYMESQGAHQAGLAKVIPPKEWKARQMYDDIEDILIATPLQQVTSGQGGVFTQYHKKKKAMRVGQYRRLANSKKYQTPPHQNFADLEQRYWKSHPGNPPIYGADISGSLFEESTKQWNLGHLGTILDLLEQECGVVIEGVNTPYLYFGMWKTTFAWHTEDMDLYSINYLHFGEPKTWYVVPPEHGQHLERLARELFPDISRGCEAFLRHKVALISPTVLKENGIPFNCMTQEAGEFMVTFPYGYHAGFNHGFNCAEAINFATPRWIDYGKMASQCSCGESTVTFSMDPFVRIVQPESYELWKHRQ
Tau fluor cs: counter-screen for tau fibril formation inhibitors; tau K18 P301L Alexa594 fluorescence, heparin fibrillization; Potency, µM (titrated, usually from 57.7 µM); 0.93% of 280,000 active; AID 1463; further: nearly all actives have a fitted effect of over 55% in size
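Human tau K18 P301L (15 uM unlabeled, 0.24 uM Alexa 594-labeled) in 100 mM sodium acetate pH 7 with 20 uM heparin, 6 hr at 37 C. ThT 30 uM added, 1 hr ambient; Alexa 594 FP and total fluorescence read at 555/632 nm.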
Large screens that a line does not name were inactive; [ ] = remark or other dose. Sampled rows, rich in hits. Any-hit rate of the full collection: about 3.5%. Unless noted, the call rests on the fitted dose curve; in most records, active means well fitted curve in the direction sought with a large enough effect; inconclusive means small, poorly fitted or top-dose-only effect, or another doubt; inactive means no such curve, though single readings can be large; an effect the other way counts as inactive or inconclusive.

CC(=O)Nc1sc(N/N=C/c2ccc(N(C)C)cc2)nc1-c1ccc(C)cc1	Tau ThT inhib 16µM, JMJD2E inh inconclusive, Tau fluor cs 32µM[quencher]
CC(C)CCNC(=O)Cn1cc(S(=O)(=O)Cc2ccc(F)cc2)c2ccccc21	TexasRed fluor inconclusive (no result: JMJD2E inh)
CCc1nnc(NC(=O)CN2C(=O)/C(=C/c3cc(OC)c(OC)c(OC)c3)SC2=S)s1	Tau fibril FP inconclusive, Tau ThT inhib 7.94µM, Tau fluor cs inconclusive
CCOc1ccc2nc(N3C(=O)/C(=C/c4ccc(Cl)cc4)NC3=S)sc2c1	Tau ThT inhib 4.5µM, Tau fluor cs inconclusive
COc1ccc2nc(NC(=O)c3nc(S(=O)(=O)Cc4ccccc4)ncc3Cl)sc2c1	Tau ThT inhib 8.91µM, Tau fluor cs inconclusive (no result: JMJD2E inh)
O=C(NCc1ccco1)c1cc2c(s1)CSC2	Tau fibril FP inconclusive, Tau ThT inhib 28.2µM, JMJD2E inh inconclusive
COc1cccc(C(=O)NC(C)c2ccc(Br)cc2)c1 (stereo unspecified)	none
CCN(CC)S(=O)(=O)c1cc(NC(=O)c2n[nH]c(=O)c3ccccc23)ccc1C	Tau fibril FP inconclusive, Tau fluor cs inconclusive
O=C(CCc1n[nH]c(=O)[nH]c1=O)N/N=C/c1ccco1	none
CC(=O)Sc1nc(-c2ccccc2)[nH]c1S(=O)(=O)c1ccc(C)cc1	Tau fibril FP 40µM, Tau ThT inhib 28µM, JMJD2E inh 10µM
O=C(Nc1ccc(N=Nc2ccccc2)c(NC(=O)C2CCCO2)c1)C1CCCO1 (stereo unspecified)	Tau ThT inhib 14.1µM
CCC(=O)Nc1ccc2nc3c(=O)n(C)c(=O)n(C)c3nc2c1	none (no result: JMJD2E inh)
OC(Cn1cncn1)(c1ccccc1)c1ccccc1	none
COc1cccc(-c2nc(SCC(=O)NC3CCCC3)c(-c3ccc(F)cc3)[nH]2)c1	Tau ThT inhib inconclusive, Tau fluor cs 12.6µM[quencher] (no result: JMJD2E inh)
Cc1cc(C(=O)NC(=S)Nc2ccccc2N2CCOCC2)ccc1[N+](=O)[O-]	Tau fluor cs inconclusive
Cc1ccc(C)c(N2C(=N)S/C(=C\c3ccc(-c4ccccc4C(=O)O)o3)C2=O)c1	Tau ThT inhib inconclusive
COc1cccc(C(=O)Nc2ccc3nc(N4CCC(C)CC4)cc(C)c3c2)c1	Tau ThT inhib inconclusive, Tau fluor cs 12.6µM[quencher] (no result: JMJD2E inh)
Cc1ccccc1CNC(=O)c1oc2c(c1C)-c1[nH]ncc1CC2	Tau fibril FP inconclusive, Tau fluor cs inconclusive (no result: JMJD2E inh)
COc1ccc(C(=O)Nc2cc(OC)c(NC(=O)c3ccco3)cc2OC)cc1	Tau ThT inhib inconclusive, JMJD2E inh inconclusive, Tau fluor cs inconclusive
Cc1ccc(Cl)cc1N1CCN(C(=O)C2CCN(S(=O)(=O)c3cccc4nonc34)CC2)CC1	TexasRed fluor 7.9µM[quencher], Tau ThT inhib inconclusive (no result: JMJD2E inh)
Cc1ccc(NC(=O)N2CCc3cc(S(=O)(=O)N4CCC(C)CC4)ccc32)cc1C	Tau fibril FP inconclusive (no result: JMJD2E inh)
CCOC(=O)Cn1c(=O)oc2cc(S(=O)(=O)N3CCC(C(=O)OCC)CC3)ccc21	none (no result: JMJD2E inh)
O=C(NNc1cc(Br)c(O)c(Br)c1)c1ccccc1	Tau fibril FP 16µM, Tau ThT inhib 5µM, Tau fluor cs inconclusive
Cc1ccccc1CNC(=O)c1ccc2c(c1)c(C)c(C)n2C	none (no result: JMJD2E inh)
Cc1ccc(NC2=C(Cl)C(=O)N(C3CCCCC3)C2=O)cc1	none
N[C@@H](Cc1ccc(O)c(O)c1)C(=O)O	JMJD2E inh 12.6µM (no result: Tau fibril FP, Tau ThT inhib, Tau fluor cs)
CCOC(=O)/C(=C/C=C1\Sc2ccccc2N1CC)C(C)=O	Tau fibril FP inconclusive, Tau ThT inhib inconclusive
C/C(CC(=O)N1CCCC1)=N\NC(=O)c1cc2ccccc2cc1O	Tau ThT inhib 12.6µM, JMJD2E inh inconclusive, Tau fluor cs inconclusive
Cc1ccc(S(=O)(=O)Cc2ccc(C(=O)NCc3cccs3)o2)cc1	none
CCOc1cc(-c2cc(-c3ccc(N)cc3)nc(N)c2C#N)ccc1O	Tau fibril FP inconclusive, Tau ThT inhib inconclusive, JMJD2E inh inconclusive, Tau fluor cs 14µM[quencher]
COC(=O)c1ccc(N=Nc2ccccc2)cc1	Tau ThT inhib 14.1µM
Cc1c(NC(=S)Nc2ccc(Cl)cc2)c(=O)n(-c2ccccc2)n1C	none
Nn1c(Nc2ccc(Cl)cc2)nncc1=O	none
Cc1ccc(C2NCCS2)cc1 (stereo unspecified)	Tau fibril FP inconclusive, Tau ThT inhib 22.4µM
Cc1cc(O)ccc1N/C=C1\CCCC1=O	Tau fibril FP inconclusive, Tau ThT inhib 28µM, JMJD2E inh inconclusive
Nc1c(-c2nc(-c3cccs3)no2)nnn1-c1ccccc1Cl	none (no result: JMJD2E inh)
Cc1cccc(C)c1N/C=C/c1onc(C)c1[N+](=O)[O-]	none
O=C1S/C(=C\c2ccc(O)c([N+](=O)[O-])c2)C(=O)N1Cc1cccc([N+](=O)[O-])c1	Tau ThT inhib 11µM, Tau fluor cs inconclusive
CCn1c(SCc2ccc(C(=O)Nc3nccs3)cc2)nnc1-c1ccc(NC(C)=O)cc1	none
O=C(NCc1cccs1)c1cccc(Nc2nc3ccc(Br)cc3[nH]2)c1	Tau fibril FP inconclusive, Tau ThT inhib inconclusive, Tau fluor cs 7.94µM[quencher]
CCN(CC)c1cc2c(cc1F)c(=O)c(S(=O)(=O)c1ccc(OC)cc1)cn2Cc1ccccc1	TexasRed fluor 112µM[quencher] (no result: JMJD2E inh)
COc1ccc(-c2nc(SCC(=O)NC3CCCC3)c(-c3ccc(C)cc3)[nH]2)cc1OC	Tau fibril FP inconclusive, Tau ThT inhib inconclusive, Tau fluor cs 17.8µM[quencher] (no result: JMJD2E inh)
COc1ccc(-c2nc3c(c4c2C[C@H](c2ccccc2)OC4)CN(C(=O)NCc2ccco2)CC3)c(C)c1	none
CCCCNC(=O)CSc1nc2ccc(N3CCOCC3)cc2c(=O)n1Cc1ccc(OC)cc1	Tau ThT inhib inconclusive, JMJD2E inh inconclusive
Cc1ccc(-n2c(O)c(/C=N/Nc3ccc(S(=O)(=O)N4CCOCC4)cc3[N+](=O)[O-])c3ccccc3c2=O)c(C)c1	Tau ThT inhib 12.6µM, JMJD2E inh inconclusive, Tau fluor cs inconclusive
CC(C)(C)c1ccc(O)c(N=Cc2cc(Br)ccc2O)c1	Tau ThT inhib inconclusive, JMJD2E inh 28.2µM, Tau fluor cs inconclusive
CCCC(=O)OCCNc1cc(Sc2nccn2C)c2nonc2c1[N+](=O)[O-]	Tau fibril FP inconclusive, Tau ThT inhib 7.1µM, Tau fluor cs inconclusive
CN(C)c1ccc(N=Nc2cccc3ccoc23)cc1	Tau ThT inhib 1.4µM, Tau fluor cs 16µM[quencher]

Assay outcomes from PubChem.
